40 compounds from PubChem BioAssay (Tox21) can be followed below.

The structures appear in SMILES notation. The source made the active and inactive calls. Calls come from the whole dose curve; as a rule, active = well fitted curve in the direction sought with a large enough effect in the repeat runs; inconclusive = weak or mixed curves; inactive = flat fitted curve, though single readings scatter.
% is set by controls: 0 for no effect and ±100 for the full control effect.

This experiment is described as follows: qHTS assay to test for compound auto fluorescence at 535 nm (green) in HepG2 cells (AID 720675). Conditions: green autofluorescence 485/535 nm, 1 h; series mostly up to 91.3 µM; fluorescence, % of fluorescein control: at the top concentration. The source says:
National Center for Advancing Translational Sciences [NCATS]
NIH Chemical Genomics Center [NCGC]
U.S. Environmental Protection Agency [EPA]
National Institutes of Environmental Health Sciences [NIEHS]
National Toxicology Program [NTP]
U.S. Food and Drug Administration [FDA]
Compound auto fluorescence often interferes with screening of the compound library against various biological targets and signaling pathways. Some of these compounds may have fluorophoric properties. Such properties may interfere with the assay outputs resulting in false positives and/or negatives. To decrease such complications and ensure the compound activities are relevant in terms of biological response, the Tox21 10K compound library was screened for auto fluorescence.
From the fluorophores used as reporter signals in our screening assays, the auto fluorescence equivalencies of compounds against three fluorophores have been evaluated: Triamterene, Fluorescein and Rose Bengal sodium for blue, green and red fluorescence, respectively. The fluorescence intensities were measured using Excitation/Emission wavelengths at 405/460nm, 485/535nm and 540/590nm for blue, green and red labels, respectively. This assay includes the green fluorescence data.
Tox21 Assay Protocol Summary:
2,000 HepG2 cells in 5 uL of culture medium (MEM containing 10% FBS) per well were dispensed into black wall/clear bottom 1536-well plates using a Multidrop Combi Dispenser (ThermoFisher Scientific, Waltham, MA). The assay plates were incubated overnight at 37 C to allow cell attachment to the well bottom, followed by the transfer of 23 nL compound or DMSO vehicle by a pintool work station (Kalypsys , San Diego, CA). After the assay plates were incubated for 1 hr at 37 C and 5% CO2, fluorescence intensities in the assay plates were measured by an Envision (PerkinElmer, Shelton, CT) plate reader using three labels for measuring blue, green and red fluorescence at […] 460, 535 and 590 nm respectively.
On the technique in general: In qHTS, concentration-response curves come from the screen itself.
On to `CC(C)c1cccc(C(C)C)c1`, for which the compound was called inactive.

On to `CC(C)CC(=O)CC(C)CC(C)C` (stereo not given), for which the outcome was inactive.

Consider `CCCCCCCCCCCCCCCCO`, for which the outcome was inactive.

Turning to `O=[N+]([O-])c1ccc2nc[nH]c2c1`, the outcome was inactive.

For the compound `COc1ccc(N)c(C)c1`, the compound was classed as inactive.

Consider `CC(C)(C#N)c1cc(Cn2cncn2)cc(C(C)(C)C#N)c1`, for which the result was inactive.

Regarding `C[C@]12CC[C@@H]3c4ccc(O)cc4CC[C@H]3[C@@H]1C[C@@H](O)[C@@H]2O`, the compound was classed as inactive.

Consider `CC1(C)OC[C@@H]2O[C@@]3(C(=O)O)OC(C)(C)O[C@H]3[C@@H]2O1`, for which the call was inactive.

Turning to `Nc1ccc(Cl)c(N)c1`, the compound was called inactive.

In the case of `COC(=O)c1cccnc1`, the result was inactive.

Take `CCOC(=O)n1ccn(C)c1=S`: the compound was called inactive.

For the compound `CCNc1cccc(C)c1`, the compound was called inactive.

For `CC(C)OP(=O)(CP(=O)(OC(C)C)OC(C)C)OC(C)C`, the “fluorescence, % of fluorescein control” value is -0.0085% (inactive).

Consider `CN(C)c1ccc(Cc2ccc(N(C)C)cc2)cc1`, for which the call was inactive.

Regarding `CCCCCCCC=O`, the compound was called inactive.

Take `COc1ccc(OC)cc1`: the compound was classed as inactive.

Regarding `CC(=O)CC(C)(C)O`, the compound was called inactive.

For the compound `C=CCc1ccc(OC)c(OC)c1`, the compound was classed as inactive.

For the compound `CC(C)(C)c1cc(Cc2cc(C(C)(C)C)c(O)c(C(C)(C)C)c2)cc(C(C)(C)C)c1O`, the call was inactive.

For the compound `C=C(C)C(=O)OCC(C)C`, the result was inactive.

As to `CCCCCCCCCCO`, the call was inactive.

In the case of `CC(=O)OCc1ccccc1`, the outcome was inactive.

`CC(=O)OCc1ccco1`: the outcome was inactive.

On to `COC(=O)CCCC(=O)OC`, for which the call was inactive.

For `OCc1ccccc1`, the result was inactive.

`COc1ccc(CCC(C)=O)cc1`: the “fluorescence, % of fluorescein control” value was 0.129% (inactive).

On to `CNC(=O)Oc1ccc2c(c1)[C@]1(C)CCN(C)[C@@H]1N2C`, for which the compound was classed as inactive.

For the compound `CSc1ccc(Cl)cc1`, the call was inactive.

`O=C(O)Cn1c(=O)n(Cc2ccc(Br)cc2F)c(=O)c2ccc(Cl)cc21`: the “fluorescence, % of fluorescein control” value was 0.0232% (inactive).

Consider `CCNc1ccccc1`, for which the call was inactive.

In the case of `O=C1C(c2[nH]c3ccccc3c2O)=Nc2ccccc21`, the outcome was inactive.

As for `CCCCCCO`, the compound was called inactive.

On to `CC(O)CC(C)(C)O` (stereo not given), for which the compound was classed as inactive.

In the case of `CC(CCl)OP(=O)(OC(C)CCl)OC(C)CCl` (stereo not given), the compound was classed as inactive.

For the compound `O=C1CCCC1`, the call was inactive.

On to `CCc1ccccc1CC`, for which the result was inactive.

Turning to `CC(C)CCCCCCCOC(=O)CCCCC(=O)OCCCCCCCC(C)C`, the compound was classed as inactive.

Turning to `CC(C)CC(C)O` (stereo not given), the compound was called inactive.

As to `CCCCCCC=O`, the compound was classed as inactive.

As to `O=C1c2ccccc2CCc2ccccc21`, the “fluorescence, % of fluorescein control” value is 0.138% [at 95.7 µM] (inactive).
